Experimental data published in the supplement of paper PMC8726507.
Unmarked numbers belong to inactive results.

tested on: Plasmodium falciparum NF54-HGL (transmission to Anopheles stephensi); test: percentage of barcode signal found in uninfected mosquitoes (transmission-blocking activity); higher = stronger blocking of transmission to mosquito, active = 80 or more; conditions: 10 µM; gametocyte preincubation time 24 h; readout time post-feed 8 days
Procedure: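 The mixture was fed to Anopheles stephensi in 96-well plates as blood meals tagged with DNA-barcoded Asaia bacteria. Eight days later, mosquitoes were classed infected or uninfected by luminescence (mean + 5 SD of unfed controls). Barcodes were quantified by Luminex MagPlex-TAG in the pooled uninfected and infected Asaia cultures, background-corrected, and the score is % of barcode signal in uninfected mosquitoes = 100*Iu/(Iu+Ii).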

Structure (SMILES) | percentage of barcode signal found in uninfected mosquitoes [%]
NS(=O)(=O)c1cncc(-c2ccc3nccc(-c4cn[nH]c4)c3n2)c1 | 78.5
COC(=O)c1c(NC(=O)c2cc3ccccc3oc2=O)sc2c1CCN(Cc1ccccc1)C2 | 49.1
OCCc1ccc(Nc2nccc(-c3nnc4ccccn34)n2)cc1 | 77
CCC(=O)Nc1ccccc1C(=O)Nc1ccccn1 | 50
Cc1ccc2c(c1C)NC(=O)C21NN=C(c2ccccc2)S1 (stereo unspecified) | 77
CN(C(=O)c1cc2c(-c3cncnc3)cccc2[nH]1)c1ccccc1 | 66.4
CNC1C(OC2C(OC3C(O)C(O)C(NC(=N)N)C(O)C3NC(=N)N)OC(C)C2(O)C=O)OC(CO)C(O)C1O (stereo unspecified) | 47
CC(C)C(NC(=O)Cc1cccc2ccccc12)C(=O)Nc1cccc(C#N)c1 (stereo unspecified) | 53.4
Cc1nc(-c2ccccn2)nc(N2CCC(Cc3ccccc3)C2)c1Cl (stereo unspecified) | 78
CNC(=O)c1nn(C)c2c1C(C)(C)Cc1cnc(Nc3ccc(N4CCN(C)CC4)cc3)nc1-2 | 64
O=C1Nc2ccc(Br)cc2C12NCCc1c2[nH]c2ccccc12 (stereo unspecified) | 27.2
c1ccc(Oc2ccc(-c3cc(C4CCOCC4)[nH]n3)cc2)cc1 | 10.6
CC1CCCCN1C(=O)NCCc1coc(-c2ccc(F)cc2)n1 (stereo unspecified) | 42
O=C(Nc1nc(-c2ccccn2)cs1)C1CC1c1ccccc1F (stereo unspecified) | 53.8
COc1ccc(-c2onc(C(F)(F)F)c2-c2ccc(Cl)cc2)c(O)c1 | 25.2
Cc1cc(C)n2nc(C(=O)Nc3cc(C(F)(F)F)ccc3N3CCOCC3)nc2n1 | 29.6
